The results in this text go back to PubChem BioAssay AID1852 (Sanford-Burnham Center for Chemical Genomics, 2009).

The structures appear in SMILES notation. In all, about 2,500 compounds went through this assay and about 1,100 (44%) were called active. So high a share suggests a set chosen from earlier hits. The list shows a part of the results. Values without a mark were called inactive.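 The calls were made as follows: active = inhibition above 50% at 4 µM in the single-point screen; inactive = inhibition of 50% or less.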

The nature of this assay: blockers of TNF-a NF-kB luciferase induction – cell-based, HEK293T NF-kB-Luc, luminescence, selectivity assay for NOD1/NOD2 signaling inhibitor project, primary screen (AID 1852). The conditions noted are these: TNF-a induced, 14 h, at 4 µM, active compounds read high.
With `Cc1cc2nc(-c3ccc(SCc4ccccn4)nc3)[nH]c2cc1C`, the inhibition was 78.5% (active). As to `CCC(C)Cn1c(C(C)C)nc2ccccc21` (stereo unspecified), the inhibition was -3%. `CCCCCn1c(=O)[nH]c2cc(C(=O)N3CCN(Cc4ccc5c(c4)OCO5)CC3)ccc2c1=O`: the inhibition is 34.6%.

In the case of `O=C(NN=C1c2ccccc2-c2ccccc21)c1cccc(Br)c1`, the inhibition was 21.6%. In the case of `O=C(Nc1ccc(Cl)cc1)c1ccc(CN2CCc3ccccc3C2)cc1`, the inhibition was 23.1%.

Regarding `COc1ccc(NC(=O)/C(Cl)=C(/Cl)S(=O)Cc2ccccc2)cn1` (stereo unspecified), the inhibition was 104% (active). The value for `Cc1nn(Cc2ccccc2)c(Cl)c1C(=O)OC(C)C#N` (stereo unspecified) was 40.7%; that for `COc1ccc2c(C#N)c3ccccn3c2c1` was 66.3% (active). The value for `O=C(Nc1nc2ccc([N+](=O)[O-])cc2s1)c1ccc(S(=O)(=O)N2CCCc3ccccc32)cc1` was 68.8% (active). For `O=C(Nc1ccc(N2CCN(C(=O)c3ccccc3)CC2)c(Cl)c1)c1ccc(Br)o1`, the inhibition was 67.5% (active).

As to `O=C(CSc1ncnc2c1oc1ccccc12)N1CCCc2ccccc21`, the inhibition was 18.1%. On to `O=C(NC(=S)N1CCN(c2ccc(C(F)(F)F)cc2[N+](=O)[O-])CC1)c1cccs1`, for which the inhibition was 101% (active). For `CN(Cc1ccccc1)S(=O)(=O)c1nnc(NC(=O)c2ccc(F)cc2)s1`, the inhibition is 74.3% (active). `Cc1ccc(S(=O)(=O)Nc2cccc3cccnc23)cc1`: the inhibition was 105% (active). The value for `O=C(Oc1c(-c2ccccc2)c(=O)n2c3c(cccc13)CC2)c1ccc(F)cc1` was 49.3%; that for `Nc1ccc(S(=O)(=O)Nc2nccc(/C=C/c3cccc(Br)c3)n2)cc1` was 36.8%. Turning to `COC(=O)c1ccc(NC(=O)c2nc(S(=O)(=O)Cc3cccc(C)c3)ncc2Cl)cc1`, the inhibition was 47.3%. With `CC1=Nc2ccccc2/C1=C/c1sc(=N)n(-c2nccs2)c1O`, the inhibition is 99.2% (active). The value for `N=C1SCC(=O)N1c1ncc(Cc2cccc(Cl)c2)s1` was 101% (active). Regarding `COc1ccc(/C=C2\SC(=S)N(CCCC(=O)NNC(=O)c3ccccc3O)C2=O)cc1`, the inhibition was 35.4%.

Turning to `Cc1cc(C(=O)CN2C(=O)c3ccccc3S2(=O)=O)c(C)n1CC1CCCO1` (stereo unspecified), the inhibition is 96.8% (active). Turning to `CCn1c(=O)c2c(cnn2C)c2ccccc21`, the inhibition is 81.7% (active). `Cc1ccc(-n2c3nc(=O)[nH]c(=O)c-3cc3cc([N+](=O)[O-])ccc32)cc1C`: the inhibition is 41.9%. Take `COc1ccc(NS(=O)(=O)c2ccc3oc(SC(C)C(N)=O)nc3c2)cc1` (stereo unspecified): the inhibition was 2.2%. For `Cc1cccc(Nc2nc(N)nc(CCl)n2)c1C`, the inhibition was 18.1%. For `CCOc1cc(/C=C2\CN(CC)C/C(=C\c3ccc(O)c(OCC)c3)C2=O)ccc1O`, the inhibition is 96.7% (active). For the molecule `CCCCCCCCCCn1ccc(=N)cc1`, the inhibition was 83.1% (active). With `Cc1ccccc1CN1CCc2c(OCC(=O)N3CCCc4ccccc43)cccc2C1=O`, the inhibition is 48.2%. `O=C(CCl)Nc1c2c(nn1-c1ccccc1)CSC2`: the inhibition is -6.5%. Take `CN(Cc1ccccc1)C1=CC(=[N+]2CCCCC2)CC(C)(C)C1`: the inhibition is 58.1% (active). Take `CC(C)CCNC(=O)c1cc(-c2ccncc2)nc2ccc(S(=O)(=O)N3CCOCC3)cc12`: the inhibition was 28.7%. `O=C(N/N=C/c1ccc([N+](=O)[O-])o1)c1ccccc1NS(=O)(=O)c1cccs1`: the inhibition was 61.1% (active). Consider `Oc1ccc(Oc2ccc3c(C(F)(F)F)cc(C(F)(F)F)nc3n2)cc1`, for which the inhibition was 45.2%. For the molecule `Cc1ccc(NS(=O)(=O)c2ccc(-n3cccn3)cc2)c(C)c1`, the inhibition was 40.7%.

As for `Clc1c(Cl)c(Cl)c2n[nH]nc2c1Cl`, the inhibition is 26.8%. As for `O=C(Nc1nc(-c2ccccn2)cs1)c1cc(Cl)ccc1[N+](=O)[O-]`, the inhibition was 105% (active). Take `Cc1ccc(-c2nc3cccnc3s2)cc1NS(=O)(=O)c1ccc2c(c1)OCCO2`: the inhibition is 27.3%. Consider `O=C(Oc1c(-c2ccccc2)c(=O)n2c3c(cccc13)CC2)c1ccccc1`, for which the inhibition was 75.1% (active). With `O=C(NC1CCCC1)c1sc(=S)n2c1[nH]c(=O)c1ccccc12`, the inhibition is 72.6% (active). For `O=C(NCCc1ccccc1)c1ccc2c(c1)OCCO2`, the inhibition is 48.5%. As to `Cc1ccnc(NC(=O)CSc2cc(=O)n(C)c3ccccc23)c1`, the inhibition was 86.3% (active). In the case of `Cc1ccc(O)c(C(=O)c2cnc3c(c2)COc2ccc(C)cc2-3)c1`, the inhibition was 22%. In the case of `COC(=O)c1ccc2c(c1O)C(=O)c1ccccc1C2=O`, the inhibition was -53.2%. Consider `O=C(O)c1ccc(N/N=C/c2ccc(OC(=O)c3cccc(Cl)c3)cc2)cc1`, for which the inhibition was -26.3%. Regarding `C/C(=N\NC(=O)c1cc(Cl)ccc1O)c1ccc(Br)s1`, the inhibition was 48%. As for `O=c1c(-c2ccc(Cl)cc2)coc2c(CN3CCCCC3)c(O)ccc12`, the inhibition was 37.4%. Consider `CCOc1ccccc1N1CCN(C(=O)c2cc(-c3cc(OC)ccc3OC)nc3ccccc23)CC1`, for which the inhibition was 1.3%. For `CC(=O)Nc1ccc(C(=O)Nc2nc(-c3cc(C)n(Cc4ccccc4)c3C)cs2)cc1`, the inhibition is 20.1%. Regarding `Cc1cc(C(=O)CCl)c(C)n1CCc1ccc(Cl)cc1`, the inhibition is 21.1%.

On to `Cc1c(C#N)c(NC(=O)CCl)n(Cc2ccccc2)c1C`, for which the inhibition is 95.9% (active). In the case of `Cc1onc(-c2c(F)cccc2Cl)c1C(=O)Nc1nnc(C(F)(F)F)s1`, the inhibition is 48.9%. The value for `O=C(Nc1ccc2oc(-c3cccnc3)nc2c1)c1ccc([N+](=O)[O-])o1` was 43.1%; that for `O=[N+]([O-])c1cccc(NC(=S)Nc2nc(-c3ccc(Cl)cc3Cl)cs2)c1` was 64.3% (active). Regarding `O=C(O)c1c(NC(=O)c2cccc3ccccc23)sc2c1CCC2`, the inhibition was 53.9% (active). As to `CC1=NN(c2ccc(Cl)cc2)C(=O)C1C(c1ccccc1O)c1c(C)[nH]n(-c2ccc(Cl)cc2)c1=O` (stereo unspecified), the inhibition is -30.7%.

As to `CCOC(=O)N1CCN(C(=O)c2ccc3c(c2)N(C)C(=O)/C(=C\c2ccc(OCC)c(OC)c2)S3)CC1`, the inhibition is 21.6%.

Take `COc1ccc(-c2csc(NC(=O)C3=NN(c4ccccc4)C(=O)CC3)n2)cc1`: the inhibition is -64.2%.

With `Cc1cc(C(=O)COc2cccnc2[N+](=O)[O-])c(C)n1Cc1ccco1`, the inhibition was -11%.

On to `C/C(=N\NC(=O)c1ccc(Cl)c(Cl)c1)c1ccc(Br)s1`, for which the inhibition is 40.4%. Consider `COc1ccc(-[n+]2c(C)cc(/C=C3\Sc4ccccc4N3C)cc2C)cc1`, for which the inhibition is 67% (active). On to `C=CCn1c(O)c(N=NC(=S)Nc2ccccc2F)c2ccccc21`, for which the inhibition is 100% (active).

With `O=C(O)c1cccc(-c2ccc(/C=N/n3cnc4sc5c(c4c3=O)CCCC5)o2)c1`, the inhibition is -30.8%. `COc1cccc(NC(=O)CCC2CCN(C(=O)c3cncs3)CC2)c1`: the inhibition was 4.6%. For the molecule `Nc1nc(CCl)nc(Nc2cccc3ccccc23)n1`, the inhibition was 44.3%. As for `CCc1ccc(S(=O)(=O)/N=C2\C=C(Nc3ccc(O)cc3)C(=O)c3ccccc32)cc1`, the inhibition was 106% (active). The value for `COc1cc(S(=O)(=O)NCc2ccncc2)ccc1Br` was 45.8%. The value for `Cc1csc2ncnc(N3CCN(C(=S)Nc4ccc(C(F)(F)F)cc4)CC3)c12` was 66.1% (active); that for `Cc1ccc(NC(=O)c2ccccc2NS(=O)(=O)c2ccc(F)cc2)cc1S(=O)(=O)N1CCCCC1` was 81.2% (active); that for `Cc1ccc(-n2c(-c3ccc(Br)cc3)c[n+]3c2CCc2ccc4cccnc4c2-3)cc1` was 85% (active). Consider `O=C(NCc1cccnc1)/C(=C/c1ccc(-c2ccc(Cl)cc2)o1)S(=O)(=O)c1ccccc1`, for which the inhibition was 85.2% (active). Turning to `Cc1c(CCC(=O)O)c(=O)oc2c(C)c3occ(-c4ccc(Cl)cc4)c3cc12`, the inhibition was 59.5% (active). On to `CCN1/C(=C/c2ccc3cc(C)ccc3[n+]2CC)Sc2cc(C)c(C)cc21`, for which the inhibition was 54.5% (active).

As for `COc1ccc(-c2cc(=O)oc3c(C)c(O)ccc23)cc1`, the inhibition is 91.8% (active). Consider `NS(=O)(=O)c1ccc(NC(=O)c2cc(Cl)ccc2Cl)cc1`, for which the inhibition was 14.7%. The value for `Cc1ccc(C(=O)Nc2ccccc2C(=O)O)cc1S(=O)(=O)Nc1ccccc1` was 76.6% (active); that for `NC(=O)c1cc2ccncc2c2ccccc12` was 90.8% (active); that for `O=C(CSc1nc2nc(-c3cccs3)cc(C(F)(F)F)c2c(=O)[nH]1)Nc1ccc(F)c(F)c1` was 86% (active).

With `COc1cccc(-n2nnnc2S(C)(=O)=O)c1`, the inhibition is 79.5% (active). Regarding `CC1=CC(C)(C)Nc2ccc(OC(=O)CN3C(=O)CCC3=O)cc21`, the inhibition was 86.9% (active). Turning to `CCN1/C(=C/c2ccc3cccc(C)c3[n+]2CC)Sc2ccccc21`, the inhibition was 61.9% (active). As to `COc1ccc(C(=O)Nc2nc3ccccc3s2)c(OC)c1`, the inhibition was 88% (active).

Turning to `Cc1ccc(OCC(=O)c2cc(C)n(-c3ccccc3)c2C)c([N+](=O)[O-])n1`, the inhibition was 72.3% (active). The value for `COc1ccc(C(=O)Nc2sc3c(c2C(=O)NCc2ccco2)CCCC3)cc1OC` was -42.2%. The value for `CCOc1cc(Br)cc(/C=N/NC(=O)c2cccnc2)c1O` was 69.2% (active). Consider `O=C(Nc1ccc(S(=O)(=O)N2CCCC2)cc1)c1ccc(Br)o1`, for which the inhibition is 6%. The value for `Cc1c(NS(=O)(=O)c2ccc3c(c2)OCCO3)cccc1-c1nc2cccnc2s1` was 48.1%; that for `Cc1cc(-c2n[nH]c(=S)n2/N=C/C(Br)=C/c2ccccc2)n[nH]1` was 23.7%. For the molecule `N=C1S/C(=C\c2ccc(-c3cccc(Cl)c3)o2)C(=O)N1c1nccs1`, the inhibition is 108% (active).

For `CC(C(=O)N1CCN(c2ccccc2F)CC1)c1ccc([N+](=O)[O-])cc1` (stereo unspecified), the inhibition was -32.5%.

With `COc1ccc(-n2c(Cc3cccn3C)nnc2SCC(=O)Nc2ccc(F)cc2)cc1`, the inhibition was -4%. With `COc1ccc(-c2cc(=O)oc3cc(OCC(=O)Nc4ccc(CCO)cc4)ccc23)cc1`, the inhibition is 38.3%.

For orientation: inhibition means the drop in the measured response relative to a control, in per cent.
